Holding throughout (details): 10 µM; exposure time 6 h
The test system of assay [1] is Danio rerio larvae (5 dpf). Nature of the assay: difference in excitability vs DMSO (percentage points); higher = more excitable than DMSO. A digest of the protocol: (§1)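 Library compounds were tested at 10 µM final in 100 µL egg water on wild-type 5 dpf zebrafish larvae in 96-well plates for 6 h, with 48 larvae per compound. After 3 h, plates at 28.5 ℃ were imaged every 6 s during a 3-h run of moving lines and 100 ms, 400Hz tones. Behaviours were quantified by Z-LaP Tracker and reported as the compound mean less the vehicle control mean, in percentage points.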

Assay [2] deals with Danio rerio larvae (5 dpf). Nature of the assay: difference in startle response vs DMSO (percentage points); higher = stronger startle than DMSO. A digest of the protocol: as §1
Assay [3] deals with Danio rerio larvae (5 dpf). Nature of the assay: difference in activity during first hour vs DMSO (percentage points); higher = more activity than DMSO. A digest of the protocol:
as §1

In assay [4] the test system is Danio rerio larvae (5 dpf). The assay can be described thus: difference in habituation to acoustic stimuli vs DMSO (percentage points); higher = more habituation than DMSO. In outline: as §1
Assay [5] deals with Danio rerio larvae (5 dpf). Nature of the assay: difference in combined optomotor response to red, green and blue moving lines vs DMSO (percentage points); higher = stronger optomotor response than DMSO. In outline:
as §1

Counter-ions that a name gives are not always drawn.

On to `CO[C@H]1/C=C/O[C@@]2(C)Oc3c(C)c(O)c4c(O)c(c5c(nc6cc(C)ccn65)c4c3C2=O)NC(=O)/C(C)=C\C=C\[C@H](C)[C@H](O)[C@@H](C)[C@@H](O)[C@@H](C)[C@H](OC(C)=O)[C@@H]1C` [Rifaximin], for which the difference in excitability in assay [1] is -5.63. Moreover, in assay [2], the “difference in startle response” value was -5.31. Besides, the “difference in activity during first hour” value in assay [3] stood at 13.2. In addition, the “difference in habituation to acoustic stimuli” value (“difference in habituation” for short) in assay [4] turned out to be 0.472. In assay [5], the difference amounted to 0.85.
For `C[C@@H](O)[C@H]1C(=O)N2C(C(=O)O)=C(S[C@@H]3CN[C@H](C(=O)N(C)C)C3)[C@H](C)[C@H]12` [Meropenem (hydrate)] the same measures were 3.3, -1.18, 0.0616, -0.499 and 3.61.
For `CN(C)CCOC(c1ccccc1)c1ccccc1` [Diphenhydramine (hydrochloride)] the same measures were -0.341, 0.108, -10.6, -3.37 and 3.89.
The like results for `CC(C)NCC(O)c1cc(O)cc(O)c1` (stereo not given) [Metaproterenol (hemisulfate)] were, in that order, 3.08, 0.666, 26.4, -8.48 and 1.44.
`O=C(O)CCCN1CCC(O[C@@H](c2ccc(Cl)cc2)c2ccccn2)CC1` [Bepotastine (besylate)] returned a difference in excitability in assay [1] of 13.3. Moreover, the “difference in startle response” value in assay [2] was 3.74. In addition, the “difference in activity during first hour” value in assay [3] was 0.00178. Further, the “difference in habituation” value in assay [4] came out at 0.195. In addition, the difference in assay [5] is 1.29.
For `CC(=O)O[C@H]1C[C@@H]2CC[C@@H]3[C@H](CC[C@@]4(C)[C@H]3C[C@H]([N+]3(C)CCCCC3)[C@@H]4OC(C)=O)[C@@]2(C)C[C@@H]1N1CCCCC1` [Vecuronium (bromide)], the difference in excitability in assay [1] worked out at 11.8. The “difference in startle response” value in assay [2] was -0.798. The “difference in activity during first hour” value in assay [3] is -6.01. The “difference in habituation” value in assay [4] was 3.25. The difference in assay [5] is -1.83.
The like results for `CC1=C(/C=C/C(C)=C\C=C\C(C)=C\C(=O)O)C(C)(C)CCC1` [9-cis-Retinoic Acid] were, in that order, 5.5, -1.66, 5.1, 10.2 and 2.9.
The like results for `C=CC1=C(C(=O)O)N2C(=O)[C@@H](NC(=O)/C(=N\O)c3csc(N)n3)[C@H]2SC1` [Cefdinir] were, in that order, 6.83, 5.77, 6.72, -1.11 and 4.15.
`C/C(O)=C(\C#N)C(=O)Nc1ccc(C(F)(F)F)cc1`: in assay [1], the difference in excitability is 5.48. Also, the “difference in startle response” value in assay [2] was determined as 1.5. Moreover, the “difference in activity during first hour” value in assay [3] is -4.86. The “difference in habituation” value in assay [4] was 6.45. Besides, the difference in assay [5] was found to be 3.09.
For `CCCCC(=O)N(Cc1ccc(-c2ccccc2-c2nnn[nH]2)cc1)[C@H](C(=O)O)C(C)C` [Valsartan] the same measures were -0.389, 4.11, 2.08, -3.08 and 3.88.
For `CCOc1ccc(Cc2cc([C@]34OC[C@](CO)(O3)[C@@H](O)[C@H](O)[C@H]4O)ccc2Cl)cc1` [Ertugliflozin] the same measures were 0.00277, -5.35, 3.38, 4.89 and 1.51.
Consider `CC(C)NCC(O)c1ccc(NS(C)(=O)=O)cc1` (stereo not given) [Sotalol (hydrochloride)], for which the difference in excitability in assay [1] is -4.39. Also, in assay [2], the “difference in startle response” value was -2.26. The “difference in activity during first hour” value in assay [3] was found to be 12. For the same compound, the “difference in habituation” value in assay [4] was -2.03. The difference in assay [5] is -2.43.
The like results for `O=C(c1ccc(OCCN2CCCCC2)cc1)c1c(-c2ccc(O)cc2)sc2cc(O)ccc12` [Raloxifene (hydrochloride)] were, in that order, 22, -0.808, -9.71, 2.6 and 1.59.
For `CO/N=C(\C(=O)N[C@@H]1C(=O)N2C(C(=O)O)=C(COC(C)=O)CS[C@H]12)c1csc(N)n1` [Cefotaxime (sodium salt)] the same measures were 0.947, 0.752, 4.74, 6.08 and 3.19.
For `Nc1nc(F)nc2c1ncn2[C@@H]1O[C@H](COP(=O)(O)O)[C@@H](O)[C@@H]1O` [Fludarabine Phosphate] the same measures were 2.14, -0.759, 3.53, -5.41 and 6.27.
`COc1ccccc1Oc1c(NS(=O)(=O)c2ccc(C(C)(C)C)cc2)nc(-c2ncccn2)nc1OCCO` [Bosentan] had a difference in excitability in assay [1] of 11.1. Further, the “difference in startle response” value in assay [2] was -7.54. In addition, the “difference in activity during first hour” value in assay [3] was 2.38. In assay [4], the “difference in habituation” value amounted to 2.24. Besides, the difference in assay [5] was -0.979.
The like results for `NNCCc1ccccc1` [Phenelzine (sulfate)] were, in that order, -5.16, 2.45, -14.5, 5.81 and 2.16.
For `CC=CC1=C(C(=O)O)N2C(=O)[C@@H](NC(=O)[C@H](N)c3ccc(O)cc3)[C@H]2SC1` [Cefprozil] the same measures were 11.3, -8.07, 1.23, 4.8 and -4.03.
For `NC(=O)OCC(COC(N)=O)c1ccccc1` [Felbamate] the same measures were -5.58, 2.01, 9.63, -0.648 and 2.98.
In turn, `C[C@H]1C[C@@H]2[C@H]([C@@H](O)C[C@@]3(C)[C@H]2CC[C@]3(O)C(=O)CO)[C@@]2(C)C=CC(=O)C=C12` [Methylprednisolone] showed a difference in excitability in assay [1] of 2.35. The “difference in startle response” value in assay [2] is 0.227. In addition, the “difference in activity during first hour” value in assay [3] is 10.3. In assay [4], the “difference in habituation” value was -3.19. In assay [5], the difference stood at 9.29.
`CCC(=O)O[C@]1(C(=O)SCF)[C@H](C)C[C@H]2[C@@H]3C[C@H](F)C4=CC(=O)C=C[C@]4(C)[C@@]3(F)[C@@H](O)C[C@@]21C` [Fluticasone Propionate] registered a difference in excitability in assay [1] of -4.47. For the same compound, the “difference in startle response” value in assay [2] is -3.21. For the same compound, the “difference in activity during first hour” value in assay [3] is 11.5. Further, the “difference in habituation” value in assay [4] was 1.17. Moreover, the difference in assay [5] was 14.7.
For `Cc1ccc(-c2cc(C(F)(F)F)nn2-c2ccc(S(N)(=O)=O)cc2)cc1` [Celecoxib] the same measures were 6.16, -9.06, 2.67, -10.4 and -6.28.
For `CO/N=C1\CN(c2nc3c(cc2F)c(=O)c(C(=O)O)cn3C2CC2)CC1CN` (stereo not given) [Gemifloxacin (mesylate)] the same measures were 7.63, 9.12, 11, -1.77 and 2.04.
The like results for `CCS(=O)(=O)N1CC(CC#N)(n2cc(-c3ncnc4[nH]ccc34)cn2)C1` [Baricitinib] were, in that order, 7.57, -3.92, 10.9, -5.36 and 5.99.
With `CC1(C)S[C@@H]2[C@H](NC(=O)[C@H](N)c3ccccc3)C(=O)N2[C@H]1C(=O)O` [Ampicillin (sodium salt)], the difference in excitability in assay [1] came to 2.42. The “difference in startle response” value in assay [2] amounted to 0.739. For the same compound, the “difference in activity during first hour” value in assay [3] was -2.5. The “difference in habituation” value in assay [4] was -4.92. The difference in assay [5] was -2.47.
For `CO/N=C(\C(=O)N[C@@H]1C(=O)N2C(C(=O)O)=C(CSc3nc(=O)c(O)nn3C)CS[C@H]12)c1csc(N)n1` [Ceftriaxone (sodium salt hydrate)] the same measures were 3.71, 4.15, 12, -2.08 and 8.58.

The values are drawn from the supplement of paper PMC10515830.
